These results are taken from PMC7862700, “An all-to-all approach to the identification of sequence-specific readers for epigenetic DNA modifications on cytosine”.

What all share (assay): DAPPL (digital affinity profiling via proximity ligation, sequencing); 10 mM Tris-HCl pH 7.5, 50 mM NaCl, 1 mM DTT, 4% glycerol, room temperature, 30 min; GST-TFs on glutathione beads, 16-mer random dsDNA library, 0.1% formaldehyde crosslink after washing; high values mean tight binding
One test addresses T1, FLI1 (Homo sapiens, UniProt Q01543 1-452).
T1 sequence: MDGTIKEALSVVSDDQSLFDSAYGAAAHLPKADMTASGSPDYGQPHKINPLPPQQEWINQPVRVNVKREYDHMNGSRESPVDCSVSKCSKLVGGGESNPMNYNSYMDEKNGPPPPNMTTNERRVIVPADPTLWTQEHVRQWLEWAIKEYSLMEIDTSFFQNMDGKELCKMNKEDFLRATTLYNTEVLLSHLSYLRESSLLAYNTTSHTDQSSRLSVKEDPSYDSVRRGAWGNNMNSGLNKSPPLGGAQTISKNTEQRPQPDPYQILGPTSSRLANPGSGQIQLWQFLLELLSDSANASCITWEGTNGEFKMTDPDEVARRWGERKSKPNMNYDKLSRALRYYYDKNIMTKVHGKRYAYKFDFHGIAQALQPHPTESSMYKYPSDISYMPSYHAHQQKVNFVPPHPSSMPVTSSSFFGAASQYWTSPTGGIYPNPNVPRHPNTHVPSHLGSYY
Particulars: protein: recombinant; tags: N-terminal GST; dsDNA, one strand shown. In short, it runs like this: (§1)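 Pools of DNA-barcoded human transcription factors, expressed in yeast as GST fusions on glutathione beads and combined with a tag-only sample, were incubated with 200 nmole of a 16-mer random double-stranded DNA library. Incubation took 30 min at room temperature in Tris/NaCl/DTT/glycerol buffer and was followed by washing, 0.1% formaldehyde crosslinking, proximity ligation (BsaI/T4 ligase, 1 h, 37 °C), PCR amplification and sequencing on an Illumina NextSeq500. Binding signal is the ratio of a hexamer's read frequency for a factor to its frequency for the tag-only sample.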

The target of a further test is T2, ELK1 (Homo sapiens, UniProt P19419 1-428).
T2 sequence: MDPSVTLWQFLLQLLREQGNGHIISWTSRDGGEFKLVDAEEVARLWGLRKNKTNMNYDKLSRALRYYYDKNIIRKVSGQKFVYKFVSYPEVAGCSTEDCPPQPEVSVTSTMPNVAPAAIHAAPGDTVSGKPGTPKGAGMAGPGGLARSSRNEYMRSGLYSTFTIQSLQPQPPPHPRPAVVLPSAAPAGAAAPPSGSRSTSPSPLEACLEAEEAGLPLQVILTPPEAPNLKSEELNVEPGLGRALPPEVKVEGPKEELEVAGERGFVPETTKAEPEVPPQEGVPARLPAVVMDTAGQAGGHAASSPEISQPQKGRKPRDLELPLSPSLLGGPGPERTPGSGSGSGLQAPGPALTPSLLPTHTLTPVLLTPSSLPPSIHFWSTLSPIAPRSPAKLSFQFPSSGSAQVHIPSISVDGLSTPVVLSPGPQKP
To be noted: protein: recombinant; tags: N-terminal GST; dsDNA, one strand shown. In outline:
as §1

The target in the next test is T3, GABPA (Homo sapiens, UniProt Q06546 1-454).
T3 sequence: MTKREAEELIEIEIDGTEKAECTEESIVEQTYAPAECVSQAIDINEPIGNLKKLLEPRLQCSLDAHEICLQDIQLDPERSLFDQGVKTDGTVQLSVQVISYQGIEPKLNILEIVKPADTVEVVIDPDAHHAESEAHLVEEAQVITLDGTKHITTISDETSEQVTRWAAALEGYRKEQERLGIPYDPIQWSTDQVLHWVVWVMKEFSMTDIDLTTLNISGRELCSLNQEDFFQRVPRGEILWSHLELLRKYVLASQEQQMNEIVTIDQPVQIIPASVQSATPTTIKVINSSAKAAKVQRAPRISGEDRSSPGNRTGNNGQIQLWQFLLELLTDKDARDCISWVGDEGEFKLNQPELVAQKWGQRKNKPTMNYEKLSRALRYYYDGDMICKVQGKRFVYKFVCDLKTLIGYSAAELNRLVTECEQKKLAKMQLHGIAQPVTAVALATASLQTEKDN
Particulars: protein: recombinant; tags: N-terminal GST; dsDNA, one strand shown. In short, it runs like this:
as §1

For a further test, the target named is T4, ERG (Homo sapiens, UniProt P11308 1-479).
T4 sequence: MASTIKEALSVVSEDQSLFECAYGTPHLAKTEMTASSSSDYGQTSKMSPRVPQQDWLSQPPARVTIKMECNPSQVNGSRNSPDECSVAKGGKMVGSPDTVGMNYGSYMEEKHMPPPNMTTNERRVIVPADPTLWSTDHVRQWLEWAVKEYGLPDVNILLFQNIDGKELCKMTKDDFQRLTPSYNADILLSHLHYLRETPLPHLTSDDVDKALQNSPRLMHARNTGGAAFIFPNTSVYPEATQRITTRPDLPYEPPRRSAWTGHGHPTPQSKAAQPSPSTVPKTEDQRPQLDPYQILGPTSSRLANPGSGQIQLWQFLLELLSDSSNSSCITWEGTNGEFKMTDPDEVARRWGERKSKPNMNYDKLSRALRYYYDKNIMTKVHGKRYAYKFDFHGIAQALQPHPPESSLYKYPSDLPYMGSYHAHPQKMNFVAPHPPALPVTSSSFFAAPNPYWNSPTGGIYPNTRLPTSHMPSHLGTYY
Particulars: protein: recombinant; tags: N-terminal GST; dsDNA, one strand shown. In outline:
as §1

The next test addresses ELF1 (Homo sapiens, UniProt P32519 1-619). Particulars: protein: recombinant; tags: N-terminal GST; dsDNA, one strand shown. In short, it runs like this:
as §1

In another test the target is T5, EHF (Homo sapiens, UniProt Q9NZC4 1-300).
T5 sequence: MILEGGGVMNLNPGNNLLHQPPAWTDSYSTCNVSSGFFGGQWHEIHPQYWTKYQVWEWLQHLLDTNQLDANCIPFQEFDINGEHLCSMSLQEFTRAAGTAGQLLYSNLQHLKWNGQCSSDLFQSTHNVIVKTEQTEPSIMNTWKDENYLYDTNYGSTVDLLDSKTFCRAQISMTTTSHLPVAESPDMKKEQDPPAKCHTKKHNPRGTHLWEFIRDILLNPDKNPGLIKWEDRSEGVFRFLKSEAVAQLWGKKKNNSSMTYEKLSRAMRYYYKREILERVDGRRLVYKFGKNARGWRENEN
Particulars: protein: recombinant; tags: N-terminal GST; dsDNA, one strand shown. In short, it runs like this: as §1

For another test, the target named is SPI1 (Homo sapiens, UniProt P17947 1-270). Particulars: protein: recombinant; tags: N-terminal GST; dsDNA, one strand shown. In outline:
as §1

For another test, the target named is SPIB (Homo sapiens, UniProt Q01892 1-262). Particulars: protein: recombinant; tags: N-terminal GST; dsDNA, one strand shown. In short, it runs like this:
as §1

The next test concerns the target T6, ELK3 (Homo sapiens, UniProt P41970 1-407).
T6 sequence: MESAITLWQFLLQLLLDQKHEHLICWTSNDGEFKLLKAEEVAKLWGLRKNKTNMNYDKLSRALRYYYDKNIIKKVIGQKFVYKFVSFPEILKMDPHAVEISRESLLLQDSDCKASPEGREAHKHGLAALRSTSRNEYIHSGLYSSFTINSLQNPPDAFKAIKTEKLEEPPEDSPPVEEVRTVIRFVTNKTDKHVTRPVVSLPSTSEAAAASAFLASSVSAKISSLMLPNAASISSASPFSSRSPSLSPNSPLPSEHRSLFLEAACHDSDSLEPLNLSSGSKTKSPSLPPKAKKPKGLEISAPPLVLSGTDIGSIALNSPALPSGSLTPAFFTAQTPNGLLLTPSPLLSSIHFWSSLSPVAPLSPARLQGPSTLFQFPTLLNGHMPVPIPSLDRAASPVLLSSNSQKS
Particulars: protein: recombinant; tags: N-terminal GST; dsDNA, one strand shown. In short, it runs like this:
as §1

The next test concerns the target T7, FEV (Homo sapiens, UniProt Q99581 1-238).
T7 sequence: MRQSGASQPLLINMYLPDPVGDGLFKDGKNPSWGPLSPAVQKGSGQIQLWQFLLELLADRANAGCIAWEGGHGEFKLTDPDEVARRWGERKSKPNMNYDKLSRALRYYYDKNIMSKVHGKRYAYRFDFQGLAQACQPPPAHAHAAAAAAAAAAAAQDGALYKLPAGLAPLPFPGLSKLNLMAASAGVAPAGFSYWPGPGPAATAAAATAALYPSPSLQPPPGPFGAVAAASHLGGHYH
To be noted: protein: recombinant; tags: N-terminal GST; dsDNA, one strand shown. In outline: as §1

A further test addresses ETV5 (Homo sapiens, UniProt P41161 1-510). Particulars: protein: recombinant; tags: N-terminal GST; dsDNA, one strand shown. In outline: as §1
For the next test, the target named is HSF1 (Homo sapiens, UniProt Q00613 1-529). Particulars: protein: recombinant; tags: N-terminal GST; chain copies: 3; dsDNA, one strand shown. In short, it runs like this:
as §1

The next test deals with T8, SPIC (Homo sapiens, UniProt Q8N5J4 1-248).
T8 sequence: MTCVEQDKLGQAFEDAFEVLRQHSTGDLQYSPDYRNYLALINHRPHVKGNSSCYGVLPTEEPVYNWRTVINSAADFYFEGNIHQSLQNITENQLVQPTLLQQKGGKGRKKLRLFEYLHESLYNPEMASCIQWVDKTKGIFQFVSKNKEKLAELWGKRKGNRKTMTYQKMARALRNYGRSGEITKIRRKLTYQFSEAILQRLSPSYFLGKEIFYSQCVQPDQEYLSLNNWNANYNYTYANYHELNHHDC
Particulars: protein: recombinant; tags: N-terminal GST; dsDNA, one strand shown. In outline: as §1

The next test has as its target ELF4 (Homo sapiens, UniProt Q99607 1-663). To be noted: protein: recombinant; tags: N-terminal GST; dsDNA, one strand shown. In outline:
as §1

The next test addresses T9, ELK4 (Homo sapiens, UniProt P28324-2 1-405).
T9 sequence: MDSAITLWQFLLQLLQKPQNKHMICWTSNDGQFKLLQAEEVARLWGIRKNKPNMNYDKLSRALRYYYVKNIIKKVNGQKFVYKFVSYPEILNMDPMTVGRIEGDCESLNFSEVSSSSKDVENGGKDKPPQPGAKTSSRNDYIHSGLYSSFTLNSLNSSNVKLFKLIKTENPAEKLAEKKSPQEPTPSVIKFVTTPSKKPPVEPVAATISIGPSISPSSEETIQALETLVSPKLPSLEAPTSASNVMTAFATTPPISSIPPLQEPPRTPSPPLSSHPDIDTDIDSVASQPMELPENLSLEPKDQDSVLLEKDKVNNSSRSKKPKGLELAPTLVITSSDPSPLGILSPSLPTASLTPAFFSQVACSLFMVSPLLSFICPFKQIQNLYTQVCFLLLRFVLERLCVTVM
To be noted: protein: recombinant; tags: N-terminal GST; dsDNA, one strand shown. In outline:
as §1

Another test addresses T10, ETV2 (Homo sapiens, UniProt O00321 1-342).
T10 sequence: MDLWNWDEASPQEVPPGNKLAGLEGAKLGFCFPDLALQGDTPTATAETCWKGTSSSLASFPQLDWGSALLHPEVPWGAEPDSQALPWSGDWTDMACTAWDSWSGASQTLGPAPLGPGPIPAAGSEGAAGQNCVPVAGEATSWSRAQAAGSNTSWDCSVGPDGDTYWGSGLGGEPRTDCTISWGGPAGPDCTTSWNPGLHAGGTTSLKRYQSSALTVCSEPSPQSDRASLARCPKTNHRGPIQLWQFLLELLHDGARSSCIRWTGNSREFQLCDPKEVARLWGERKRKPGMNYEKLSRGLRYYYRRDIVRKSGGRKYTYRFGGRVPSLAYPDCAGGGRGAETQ
Particulars: protein: recombinant; tags: N-terminal GST; dsDNA, one strand shown. In outline:
as §1

The target of a further test is T11, ELF3 (Homo sapiens, UniProt P78545 1-371).
T11 sequence: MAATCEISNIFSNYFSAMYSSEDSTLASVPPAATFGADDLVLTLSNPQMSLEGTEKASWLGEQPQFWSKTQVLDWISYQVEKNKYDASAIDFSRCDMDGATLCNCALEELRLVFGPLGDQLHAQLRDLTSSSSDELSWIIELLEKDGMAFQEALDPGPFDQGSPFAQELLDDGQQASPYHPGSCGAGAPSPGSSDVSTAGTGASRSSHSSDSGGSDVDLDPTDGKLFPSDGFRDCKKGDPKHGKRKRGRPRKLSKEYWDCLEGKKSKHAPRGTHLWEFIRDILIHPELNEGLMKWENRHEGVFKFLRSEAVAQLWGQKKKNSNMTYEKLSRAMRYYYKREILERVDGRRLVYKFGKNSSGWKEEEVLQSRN
Particulars: protein: recombinant; tags: N-terminal GST; dsDNA, one strand shown. In short, it runs like this: as §1

For the next test, the target named is ETV1 (Homo sapiens, UniProt P50549 1-477). To be noted: protein: recombinant; tags: N-terminal GST; dsDNA, one strand shown. In short, it runs like this: as §1
Chain of ETV1 (P50549 whole entry): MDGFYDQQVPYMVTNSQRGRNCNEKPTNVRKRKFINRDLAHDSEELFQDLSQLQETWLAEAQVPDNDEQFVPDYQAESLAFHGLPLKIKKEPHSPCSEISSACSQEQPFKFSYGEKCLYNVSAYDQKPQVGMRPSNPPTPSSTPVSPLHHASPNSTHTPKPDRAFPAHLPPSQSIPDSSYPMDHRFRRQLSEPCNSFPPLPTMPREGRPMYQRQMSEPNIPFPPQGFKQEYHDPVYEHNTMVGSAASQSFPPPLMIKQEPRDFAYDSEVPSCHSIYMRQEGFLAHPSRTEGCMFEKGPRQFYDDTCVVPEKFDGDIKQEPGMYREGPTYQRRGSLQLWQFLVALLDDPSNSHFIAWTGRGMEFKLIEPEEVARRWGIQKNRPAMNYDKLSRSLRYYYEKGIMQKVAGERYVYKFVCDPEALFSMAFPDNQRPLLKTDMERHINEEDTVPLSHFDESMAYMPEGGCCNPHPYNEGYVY

Chain of SPIB (Q01892 whole entry): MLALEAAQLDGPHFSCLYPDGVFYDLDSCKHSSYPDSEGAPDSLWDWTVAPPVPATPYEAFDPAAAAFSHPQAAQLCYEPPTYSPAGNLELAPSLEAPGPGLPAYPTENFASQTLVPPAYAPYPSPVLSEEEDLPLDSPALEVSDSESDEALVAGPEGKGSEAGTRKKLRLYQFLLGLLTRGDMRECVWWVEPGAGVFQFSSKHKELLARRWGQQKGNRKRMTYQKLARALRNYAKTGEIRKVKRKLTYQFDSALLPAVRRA
Chain of ETV5 (P41161 whole entry): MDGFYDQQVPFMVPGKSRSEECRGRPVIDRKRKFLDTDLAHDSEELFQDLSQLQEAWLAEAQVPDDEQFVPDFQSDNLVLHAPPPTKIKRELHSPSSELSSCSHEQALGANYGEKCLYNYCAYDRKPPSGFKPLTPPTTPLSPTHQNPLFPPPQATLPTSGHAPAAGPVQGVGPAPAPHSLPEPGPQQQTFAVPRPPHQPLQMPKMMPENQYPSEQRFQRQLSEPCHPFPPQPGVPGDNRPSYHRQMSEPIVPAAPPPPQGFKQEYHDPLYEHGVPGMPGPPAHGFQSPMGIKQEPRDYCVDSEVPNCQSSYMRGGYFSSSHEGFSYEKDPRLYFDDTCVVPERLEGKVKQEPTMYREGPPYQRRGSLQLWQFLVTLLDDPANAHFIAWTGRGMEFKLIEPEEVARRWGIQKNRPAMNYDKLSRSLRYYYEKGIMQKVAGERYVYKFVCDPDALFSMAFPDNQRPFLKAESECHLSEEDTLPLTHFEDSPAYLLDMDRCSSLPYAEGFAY
Chain of ELF4 (Q99607 whole entry): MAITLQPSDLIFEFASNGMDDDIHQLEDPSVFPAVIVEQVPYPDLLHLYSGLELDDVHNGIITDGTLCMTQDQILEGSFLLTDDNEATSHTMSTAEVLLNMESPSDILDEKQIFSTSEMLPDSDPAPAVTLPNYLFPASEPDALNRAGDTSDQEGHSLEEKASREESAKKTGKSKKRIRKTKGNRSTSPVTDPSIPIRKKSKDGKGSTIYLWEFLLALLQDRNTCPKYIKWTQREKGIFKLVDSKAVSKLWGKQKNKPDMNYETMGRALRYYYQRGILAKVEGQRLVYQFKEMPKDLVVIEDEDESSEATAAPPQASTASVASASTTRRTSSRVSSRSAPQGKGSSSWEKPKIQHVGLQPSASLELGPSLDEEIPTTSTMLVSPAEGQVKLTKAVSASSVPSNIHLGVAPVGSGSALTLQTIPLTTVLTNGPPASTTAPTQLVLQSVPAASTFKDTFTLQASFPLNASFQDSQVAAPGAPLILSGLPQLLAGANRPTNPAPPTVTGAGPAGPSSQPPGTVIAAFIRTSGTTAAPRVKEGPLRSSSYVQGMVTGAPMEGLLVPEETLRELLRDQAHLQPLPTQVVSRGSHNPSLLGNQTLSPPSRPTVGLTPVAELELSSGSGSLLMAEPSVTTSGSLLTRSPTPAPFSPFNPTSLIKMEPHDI
Chain of HSF1 (Q00613 whole entry): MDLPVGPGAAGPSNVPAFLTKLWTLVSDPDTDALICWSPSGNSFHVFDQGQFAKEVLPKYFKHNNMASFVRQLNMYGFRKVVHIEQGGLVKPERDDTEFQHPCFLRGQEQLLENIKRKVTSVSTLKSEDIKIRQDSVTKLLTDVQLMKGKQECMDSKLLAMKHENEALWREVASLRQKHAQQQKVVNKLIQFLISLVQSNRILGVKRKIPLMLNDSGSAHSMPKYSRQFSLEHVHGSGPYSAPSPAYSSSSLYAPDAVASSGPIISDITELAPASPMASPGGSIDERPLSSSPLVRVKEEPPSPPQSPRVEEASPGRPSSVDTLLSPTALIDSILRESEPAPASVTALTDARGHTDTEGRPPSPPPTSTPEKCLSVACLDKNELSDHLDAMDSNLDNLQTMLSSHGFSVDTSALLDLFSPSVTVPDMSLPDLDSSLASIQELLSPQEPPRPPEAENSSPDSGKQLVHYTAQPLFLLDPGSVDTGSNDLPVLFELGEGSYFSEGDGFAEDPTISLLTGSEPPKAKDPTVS
Chain of ELF1 (P32519 whole entry): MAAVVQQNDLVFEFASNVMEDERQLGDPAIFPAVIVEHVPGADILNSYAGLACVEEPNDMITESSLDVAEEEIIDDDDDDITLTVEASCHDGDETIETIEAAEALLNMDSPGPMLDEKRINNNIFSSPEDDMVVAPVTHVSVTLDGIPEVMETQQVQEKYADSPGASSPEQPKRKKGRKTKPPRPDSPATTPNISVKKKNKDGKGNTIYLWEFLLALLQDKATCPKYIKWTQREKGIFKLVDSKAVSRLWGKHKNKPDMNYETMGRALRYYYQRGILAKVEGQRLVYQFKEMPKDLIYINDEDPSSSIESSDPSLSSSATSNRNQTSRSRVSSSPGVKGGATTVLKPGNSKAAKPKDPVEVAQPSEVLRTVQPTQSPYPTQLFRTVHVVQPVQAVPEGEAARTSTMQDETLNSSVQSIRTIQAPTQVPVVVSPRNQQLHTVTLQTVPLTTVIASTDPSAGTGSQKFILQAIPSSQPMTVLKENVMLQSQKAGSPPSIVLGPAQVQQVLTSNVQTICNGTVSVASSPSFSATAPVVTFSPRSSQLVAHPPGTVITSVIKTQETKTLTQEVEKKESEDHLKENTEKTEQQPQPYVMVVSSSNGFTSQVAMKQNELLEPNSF

For GAAAAA, the binding signal in the test with FLI1 was 1.07 fold enrichment (6-mer frequency, TF over GST control); in the test with ELK1 it was 1.13 fold enrichment (6-mer frequency, TF over GST control); in the test with GABPA, 1.11 fold enrichment (6-mer frequency, TF over GST control); with ERG it was 1.14 fold enrichment (6-mer frequency, TF over GST control); with ELF1 it was 1.1 fold enrichment (6-mer frequency, TF over GST control); with EHF, 1.2 fold enrichment (6-mer frequency, TF over GST control). Further, the binding signal with SPI1 is 1.21 fold enrichment (6-mer frequency, TF over GST control); with SPIB it was 1.18 fold enrichment (6-mer frequency, TF over GST control); with ELK3, 1.21 fold enrichment (6-mer frequency, TF over GST control); with FEV it was 1.09 fold enrichment (6-mer frequency, TF over GST control); with ETV5 it was 1.13 fold enrichment (6-mer frequency, TF over GST control); with HSF1 it was 1.41 fold enrichment (6-mer frequency, TF over GST control). The binding signal is 1.15 fold enrichment (6-mer frequency, TF over GST control) with SPIC; 1.17 fold enrichment (6-mer frequency, TF over GST control) with ELF4; 1.09 fold enrichment (6-mer frequency, TF over GST control) with ELK4; 1.15 fold enrichment (6-mer frequency, TF over GST control) with ETV2; 1.2 fold enrichment (6-mer frequency, TF over GST control) with ELF3; 1.09 fold enrichment (6-mer frequency, TF over GST control) with ETV1.
